Bioassay records as filed in PubChem BioAssay.
Pf Dd2 inh: blocks in vitro growth of P. falciparum Dd2; P. falciparum Dd2 growth, SYBR Green, 72 h; Potency, µM (highest dose often 28.9 µM), for the others: at the highest dose activity, negative = inhibition, usual class: inhibitors; 4.3% of 120,000 active; active = well fitted inhibition curve with a large enough effect;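 note: plate controls were DMSO vehicle for no effect and reference drug for full effect; nearly all actives have a fitted effect of over 65% in size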
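Infected erythrocytes (Dd2, 0.3% parasitemia, 2.5% hematocrit final) are added to compound in RPMI-1640/Albumax II medium, grown 72 h at 37C in low oxygen, then lysed with saponin/Triton-X containing SYBR Green and read by fluorescence.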
Active calls of the source: *; i = inactive; [ ] = dose if it differs, or a comment. Only a selection was taken, and hits are over-represented in it overall. Potency is the fitted concentration of half-maximal effect.

SMILES	Pf Dd2 inh
CCOc1ccccc1CN1CCCN(S(C)(=O)=O)C(c2ccccc2)CC(=O)NCC1 (configuration not stated)	-0.9%
COCCn1cc(CN(C)CCc2c(C)noc2C)ccc1=O	11.6%
CCN(Cc1ccncc1)Cc1cn(-c2ccccc2)nn1	-15.0%
CCC(CC)C(=O)NC[C@H]1O[C@@H](CC(=O)N2CCN(c3ccc(F)cc3)CC2)[C@H](O)[C@@H]1O	-14.3%
COc1ccc(-c2nc(C3CC(=O)N(c4ccc(F)c(Cl)c4)C3)no2)cc1 (configuration not stated)	32.0%
COc1ccc(-c2cc(-c3cccnc3)c3cncn3c2)cc1OC	10µM*
CCn1c2c(c(=O)n1Cc1ccccc1)CCN(C(=O)c1cccnc1)C2	44.5%[44.1 µM]
CCc1nc2c(c(-c3ccc(Cl)cc3)n1)CCN(Cc1ccc(C(F)(F)F)cc1)CC2	i
COc1cccc(Nc2nc(-c3ccccc3)c3cc(C)ccc3n2)c1	10µM*
CC1=C(C(=O)Nc2ccc(C)cc2C)C(c2ccc([N+](=O)[O-])cc2)n2ncc(C(=O)Nc3ccc(F)cc3)c2N1 (configuration not stated)	1µM*
COc1cccc(CNCc2cccn2-c2nnc(N3CCN(c4ccccc4)CC3)s2)c1	10µM*
N#Cc1ccc(CN2CCCC3(CNc4ccccc4[S+](=O)([O-])N3)C2)cc1 (configuration not stated)	i
CC(C)c1nc(CCN(C)C(=O)c2cn(CCC3CCCCN3)nn2)no1 (configuration not stated)	-2.3%
COc1ccc(-c2nc(CSCC(=O)N3CCN(c4cccc(C)c4C)CC3)c(C)o2)cc1OC	10µM*
CN1C(=O)C(c2ccccc2)CC12CCN(C(=O)C1(C(N)=O)CC1)CC2 (configuration not stated)	-6.3%
Cc1cccc(C)c1-c1nc(C(=O)NC(C)C)n2ccccc12	12.6µM*
CN(Cc1ccccc1)C(=O)c1cc(-c2ccncc2)cn1C	-20.4%
COc1ccc(OC)c(S(=O)(=O)NC[C@H]2C[C@@H]3CCN2C[C@@H]3c2cc(-c3ccccc3OC)nn2C)c1	-20.6%
CCOc1ccc(C(=O)NCCn2cc(SCC(=O)Nc3ccccc3)c3ccccc32)cc1	4.47µM*
COc1ccc(CCNC(=O)c2ccc3c(Cl)c4c(nc3c2)CCCC4)cc1OC	11.2µM*
COc1ccc(-c2nnc3n2CCN(C(=O)Nc2ccc(Cl)cc2)C3)cc1	i
CC1(C(=O)NC2CCOCC2)CN(Cc2ccccc2)Cc2ccc(Nc3ccccc3)nc21 (configuration not stated)	-23.2%
CCOc1ccccc1C(=O)N[C@@H]1CN(Cc2cccnc2)C[C@H]1CN(C)C	-36.8%
CCOC(=O)C1(Cc2ccccc2C)CCCN(C(=O)c2cc[n+]([O-])cc2)C1 (configuration not stated)	-20.5%
O=C(NC1CCN(c2cc(-c3ccc(Cl)cc3)[nH]n2)C1)c1ccncc1 (configuration not stated)	i
SMILES	Pf Dd2 inh
Cc1ccc(Nc2c(-c3cccnc3)nc3ccc(Br)cn23)cc1	i
COc1ccc(NC(=O)C2(C)CCc3cnc(N4CCOCC4)nc32)cn1 (configuration not stated)	-14.2%[44.1 µM]
Cc1noc(-c2ccn3c(CNC(=O)c4ccco4)nnc3c2)n1	-15.4%
Cc1ccc(CNS(=O)(=O)c2c(C(=O)N3CCC(C)CC3)c(C)n(C)c2C)cc1	12.2%
COc1cc(N2CCC(CO)(Cc3ccccc3C(F)(F)F)CC2)ncn1	-17.3%
Cc1coc2c(C)c3oc(=O)c(CC(=O)NCc4ccccc4)c(C)c3cc12	-7.7%
CCN(CC)C(=O)Cn1ccn2nc(-c3ccccc3)c(CO)c2c1=O	-60.7%
COc1ccc(C(=O)N2CCN(C(=O)c3nnn4c3COC(c3ccc(F)cc3)C4)CC2)cc1 (configuration not stated)	-0.2%
Cc1ccc(C)c(NC(=O)C2CCN(C(=O)c3ncn4c3COC(c3ccc(F)cc3)C4)CC2)c1 (configuration not stated)	-25.7%
COCCN1CC(C(=O)N(C)Cc2ccc(OC)c3ncccc23)CCC1=O (configuration not stated)	10.4%
CCc1ccc(-c2nn(CC(=O)Nc3ccccc3)c3c2cnc2ccc(F)cc23)cc1	10.4%
c1ccc([C@@H]2C[C@H]2c2nc(C3CCOCC3)n[nH]2)cc1	-29.8%
COc1ccc(-c2noc([C@@H]3CCCN3C(=O)c3ccsc3)n2)cc1OC	i
O=[S+]1([O-])NCC2(CCN(Cc3ccc(OC(F)(F)F)cc3)CC2)Nc2ccccc21	-24.0%
O=C1C(O)C2(CCCCC2)N1C1CCN(Cc2ccncc2F)CC1 (configuration not stated)	-14.4%
CC(C)n1c(C2CCN(C(=O)c3n[nH]c4ccccc34)CC2)nn(C)c1=O	-18.4%
Cc1ccccc1OCCSc1nc2ccc(NC(=O)c3cccs3)cc2s1	1.12µM*
Cc1ccc(S(=O)(=O)N2C[C@@H](F)C[C@H]2C(=O)N2CCCCC2)c(C)c1	43.3%
Cn1nccc1CN1CCC2(CNc3ccccc3[S+](=O)([O-])N2)C1 (configuration not stated)	i
Cc1cnc(C2CCNC2)n1Cc1ccccc1 (configuration not stated)	5.9%
O=C(NCc1cccs1)c1nc(-c2ccsc2)c2ccccn12	i
CN(C)S(=O)(=O)N1CCCC1C(=O)Nc1ccc(-c2cccc(F)c2)cc1 (configuration not stated)	-5.6%
